From PubChem
A selection: hits, their analogues and other compounds. The true share with any hit is near 1.9%.
eIF4E-4G inh – eIF4E–eIF4G protein interaction inhibitors, primary screen, biochemical, uHTS, TR-FRET, eIF4GI fragment | Eukaryotic translation initiation factor 4E (Mus musculus) + Eukaryotic translation … | inhibition, % at 21.7 µM | AID 782, 2007 | actives 0.37% (n = 220,000) | TR-FRET eIF4E-eIF4GI(517-606) binding, 2 h;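 active means inhibition above about 30%, limit read from the data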;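 further: 0% = full FRET control wells and 100% = background wells lacking eIF4GI fragment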
Target sequence (P63073 whole entry, looked up, the tested form may be a part): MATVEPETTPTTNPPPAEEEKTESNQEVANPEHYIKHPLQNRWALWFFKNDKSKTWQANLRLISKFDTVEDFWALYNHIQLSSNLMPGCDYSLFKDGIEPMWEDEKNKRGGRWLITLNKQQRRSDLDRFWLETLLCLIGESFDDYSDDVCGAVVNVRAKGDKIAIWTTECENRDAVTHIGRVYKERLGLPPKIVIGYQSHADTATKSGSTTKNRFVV
Target sequence (Q04637 whole entry, looked up, the tested form may be a part): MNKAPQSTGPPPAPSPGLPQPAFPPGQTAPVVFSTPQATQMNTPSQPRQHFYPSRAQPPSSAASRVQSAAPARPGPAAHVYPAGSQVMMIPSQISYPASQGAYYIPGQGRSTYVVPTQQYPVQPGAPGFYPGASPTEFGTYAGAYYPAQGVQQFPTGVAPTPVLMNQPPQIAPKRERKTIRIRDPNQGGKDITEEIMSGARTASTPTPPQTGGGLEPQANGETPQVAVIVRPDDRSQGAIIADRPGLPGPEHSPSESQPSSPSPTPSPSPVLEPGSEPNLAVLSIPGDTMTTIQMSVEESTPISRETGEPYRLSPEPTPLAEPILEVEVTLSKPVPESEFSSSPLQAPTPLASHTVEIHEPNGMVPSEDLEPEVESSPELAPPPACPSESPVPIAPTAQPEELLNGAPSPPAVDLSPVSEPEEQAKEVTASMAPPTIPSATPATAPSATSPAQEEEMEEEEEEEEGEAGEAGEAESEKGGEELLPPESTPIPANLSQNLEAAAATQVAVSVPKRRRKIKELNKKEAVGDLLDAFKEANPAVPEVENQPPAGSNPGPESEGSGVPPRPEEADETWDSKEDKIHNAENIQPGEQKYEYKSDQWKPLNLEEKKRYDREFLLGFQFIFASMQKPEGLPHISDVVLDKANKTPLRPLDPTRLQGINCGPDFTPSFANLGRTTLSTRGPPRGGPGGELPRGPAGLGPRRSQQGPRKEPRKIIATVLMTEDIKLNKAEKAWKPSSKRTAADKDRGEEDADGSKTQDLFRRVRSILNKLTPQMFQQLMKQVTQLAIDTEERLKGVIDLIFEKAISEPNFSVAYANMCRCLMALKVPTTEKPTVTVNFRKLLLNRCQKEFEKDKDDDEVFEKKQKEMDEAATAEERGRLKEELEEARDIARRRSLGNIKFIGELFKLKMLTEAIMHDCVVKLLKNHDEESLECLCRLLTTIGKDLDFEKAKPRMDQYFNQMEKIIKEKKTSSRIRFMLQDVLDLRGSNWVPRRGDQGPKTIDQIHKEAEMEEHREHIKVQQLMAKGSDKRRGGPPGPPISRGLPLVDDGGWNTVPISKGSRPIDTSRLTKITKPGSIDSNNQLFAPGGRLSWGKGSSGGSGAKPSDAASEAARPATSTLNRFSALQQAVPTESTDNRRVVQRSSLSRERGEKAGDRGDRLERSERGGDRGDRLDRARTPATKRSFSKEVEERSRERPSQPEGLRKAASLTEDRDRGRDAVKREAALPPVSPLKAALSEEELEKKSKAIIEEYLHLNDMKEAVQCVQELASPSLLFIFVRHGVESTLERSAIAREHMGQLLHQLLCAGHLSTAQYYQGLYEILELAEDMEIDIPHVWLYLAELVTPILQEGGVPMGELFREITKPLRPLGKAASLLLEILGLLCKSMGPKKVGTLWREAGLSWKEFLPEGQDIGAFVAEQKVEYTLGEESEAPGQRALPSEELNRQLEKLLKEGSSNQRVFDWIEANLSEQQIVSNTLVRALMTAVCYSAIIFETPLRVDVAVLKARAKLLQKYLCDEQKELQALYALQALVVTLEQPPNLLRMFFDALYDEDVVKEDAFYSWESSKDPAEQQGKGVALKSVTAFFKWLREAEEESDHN
eIF4H FP inh – human eIF4H binding inhibitors, primary screen, translation initiation inhibitor project, biochemical, uHTS, fluorescence polarization | actives 0.94% (n = 290,000) | Eukaryotic translation initiation factor 4H (Homo sapiens), Q15056 | AID 2012, 2009 | inhibition, % at 35 µM | eIF4H fluorescence polarization binding assay;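 further: calls also rest on retests at 20 µM and on dose response follow-up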
14-3-3 Bad inh – inhibitors of 14-3-3 zeta/Bad binding, primary screen, biochemical, TR-FRET, bovine 14-3-3 zeta. 14-3-3 protein zeta/delta (Bos taurus), P63103. TR-FRET 14-3-3zeta/Dy647-pBad peptide displacement, 1 h. inhibition, % at 21.7 µM. actives 0.71% (n = 220,000). AID 781, 2007;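 active means inhibition above about 70%, limit read from the data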;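 further: 0% = full 14-3-3 plus peptide FRET controls and 100% = background without 14-3-3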
MLLE-PAM2 inh – inhibitors of PABP1 MLLE–PAM2 peptide binding, primary screen, biochemical, fluorescence polarization, FITC-PAM2, GST-MLLE; AID 588489, 2011; Polyadenylate-binding protein 1 (Homo sapiens), P11940; inhibition, % at 20 µM; actives 0.36% (n = 360,000); in the data active means inhibition above about 35%, passing the limit was not always enough;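 further: plate controls were DMSO wells with GST-MLLE for no effect and wells lacking GST-MLLE protein for full effect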
PABP polyA inh – PABP poly(A) RNA binding inhibitors, primary screen, biochemical, fluorescence polarization, uHTS; AID 2014, 2009; Polyadenylate-binding protein 1 (Homo sapiens), P11940; calls only at 35 µM; actives 1% (n = 290,000);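 further: calls also rest on retests at 20 µM and on dose response follow-up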
Active calls of the source: *; i = inactive; u = inconclusive; x = no result shown; + = active, no number; [ ] = another dose, or the depositor's remark. Unless noted, how the calls were made is not given here.

SMILES	eIF4E-4G inh	eIF4H FP inh	14-3-3 Bad inh	MLLE-PAM2 inh	PABP polyA inh
CC1=CC2=NC(=O)CC(C)(C(=O)N(CC(=O)NC(C)(C)C)C3CCCC3)N2C=C1 (centres undefined)	-8	4	17	-4	i
CCc1c(O)nc(SCc2nc3ccccc3c(=O)[nH]2)[nH]c1=O	2	+	-8	39*	+
CCCC1c2ccc(C)n2CCN1C(=O)Nc1ccc(F)cc1 (centres undefined)	-9	u	-10	-16	u
COc1cccc(NC(=O)c2ccc(-c3ccc([N+](=O)[O-])cc3)o2)c1	-4	55	29	17	+
COc1ccc([N+](=O)[O-])cc1NS(=O)(=O)c1ccc(Cl)c(C(=O)Nc2sc3c(c2C#N)CCCCC3)c1	-3	-1	-1	x	i
O=C(O)Cc1ccc(N=Nc2c(O)c(C(=O)O)cc3ccccc23)cc1	5	77*	23	3	+
O=c1c2ccccc2sn1-c1ccc(Cl)cc1	x	x	x	25	x
C=CCn1c(SCC(=O)c2ccc(CNC(C)=O)o2)nc2scc(C3CC3)c2c1=O	1	77*	-1	-47	i
Cc1ccc(C2CC(=O)Oc3cc(O)ccc32)cc1 (centres undefined)	-3	50*	8	7	+
O=C(NCc1ccccc1)C(=O)Nc1nccs1	2	-15	-11	6	i
COc1ccc(CN(C)C(=O)COC(=O)c2c(-c3ccccc3Cl)noc2C)cc1	-1	-11	-15	3	i
COc1ccc(OC)c(C(=O)Nc2c(O)ccc3ccccc23)c1	x	x	x	-11	x
Cc1ccc2ncccc2c1NC(=S)NC(=O)c1ccccc1	-3	3	-3	42*	i
O=C1CC(Sc2ncccc2C(=O)O)C(=O)N1 (centres undefined)	4	3	-12	12	i
Cc1c(-c2ccccc2)oc2c(C(=O)N3CCN(c4ccccc4F)CC3)cccc2c1=O	8	1	0	11	i
COc1ccc2c(c1OC)C(=O)OC2C1c2c(cc3c(c2OC)OCO3)CCN1C (centres undefined)	-6	-8	-3	2	i
CC(=O)c1ccc(S(=O)(=O)Nc2cccc(-n3cnnn3)c2)cc1	x	98*	x	0	+
Cc1ccc(-n2nc(-c3ccco3)cc2C(=O)O)c(C)c1	40*	78	65	22	i
CC1Cc2ccccc2N1C(=O)c1nn(C)cc1Br (centres undefined)	23	2	-3	-4	i
O=C(CN(C(=O)c1csnn1)c1ccccc1)NCCc1ccccc1	x	-10	x	22	i
CCOC(=O)c1c2c3c(cccc3n(C)c1=O)C(=O)c1ccccc1-2	x	-9	x	62*	i
CCOc1ccc(Nc2nc(Cc3nnc(SCC(=O)O)o3)cs2)cc1	10	48*	14	-54	i
CC(=O)c1c(COC(=O)c2cccnc2)nc2ccccc2[n+]1[O-]	20	5	25	-123	+
O=C(N/N=C/c1ccc([N+](=O)[O-])o1)c1cc(-c2ccncc2)nc2ccccc12	-1	68*	1	0	+
COc1ccccc1OCC(=O)Sc1ccc(C)cc1	-5	-13	-9	36*	i
SMILES	eIF4E-4G inh	eIF4H FP inh	14-3-3 Bad inh	MLLE-PAM2 inh	PABP polyA inh
Cc1ccccc1NS(=O)(=O)c1ccc2c(c1)CCC(=O)N2	x	x	x	-5	x
COc1ccccc1[C@]1(C)ON(c2ccccc2C(F)(F)F)C1=O	x	x	x	8	x
Cc1c(O)nc2sc3ccccc3n2c1=O	-4	22	2	x	i
O=C(Nc1ccc2oc(-c3cccnc3)nc2c1)c1ccc2c(c1)OCCO2	10	-20	81*	-67	i
COc1cc(/C=C2\C(=N)N3N=C(S(C)(=O)=O)SC3=NC2=O)ccc1OCCOc1ccccc1C	x	88*	x	-3	+
COc1ccc(-c2cc(-c3cccs3)c(C#N)c(SCC(=O)NCc3ccco3)n2)cc1	14	55*	-1	8	i
Cc1ccccc1C(=O)Nc1ccc2c(C#N)c3nc4ccccc4nc3n2c1	21	u	89*[fluorescence artefact?]	0	i
COC(=O)c1ccc(CC(=O)c2ccc(O)cc2O)o1	6	6	6	-21	i
O=c1[nH]c2cc3c(cc2cc1CN(CCc1ccccc1)Cc1nnnn1C1CCCC1)OCCO3	2	97*	16	x	+
CC(=O)Nc1cccc(C(=O)OCc2ccccc2)c1	-1	5	4	12	i
O=C(O)c1oc2ccc(Br)cc2c1-n1cccc1	x	81*	x	4	+
COc1ccc(-c2n[nH]c(=S)n2-c2cc(OC)ccc2OC)cc1	-8	-9	-4	-14	i
COc1cc(C2C(C#N)=C(N)N(c3cccnc3)C3=C2C(=O)CCC3)ccc1O (centres undefined)	4	51*	-6	0	+
Cc1ccc(-c2nc3c(c(=O)[nH]c(=O)n3Cc3ccccc3)n2C)o1	28	88*	36	3	+
CCCCCCCCNC(=O)c1cccnc1SCC(=O)Nc1ccc(OC)cc1OC	0	64*	14	-5	+
COC(=O)c1sc(NC(=O)c2cc(C)on2)nc1C	x	-4	x	11	i
CCN(CC(=O)N1CCCC1)S(=O)(=O)c1ccccc1	x	72*	x	2	+
COc1cc(C)c(CNc2ccc(OC)c(OC)c2)cc1C	13	63*	80*	x	+
O=C(NC1CCNCC1)C1CCCCC1	x	-15	x	-12	i
CCOC(=O)C1CCCN(Cc2ccccc2OCC)C1 (centres undefined)	-17	-1	19	-6	i
CC1=NN(c2ccc(N)cc2)C(=O)C1	-3	7	69	22	+
COc1ccc(-n2nc(C(=O)NCc3ccco3)c3c4ccccc4n(C)c3c2=O)cc1	-3	2.8*	2	8	+
Cc1ccc2nc(-c3ccc(NC(=S)NC(=O)C(C)C)cc3)sc2c1	-20	-4	-4	30	i
O=C(OCC(=O)c1ccc(Cl)cc1Cl)c1ccc2c(c1)C(=O)N(c1cccc3ncccc13)C2=O	-11	-1	0	1	i
O=C(NC(=S)Nc1ccc2c(c1)C(=O)c1ccccc1C2=O)c1ccc(F)cc1	-7	70	7	x	+
COc1cccc(/C=C/C(=O)OCC(=O)NC2CCCCCC2)c1	x	x	x	8	x
O=C(c1ccc(F)c(F)c1)N1CCC2(CC1)NCCc1[nH]cnc12	x	x	x	13	x
